Reference: PubChem BioAssay (Tox21)
Records with an inconclusive call do not appear. Calls of active or inactive are those of the source. Unless noted, the call rests on the fitted dose curve.

Assays:
[1] = Nuclear factor erythroid 2-related factor 2/antioxidant responsive element (Nrf2/ARE) small molecule agonists: qHTS cell viability counter screen in human keratinocytes (AID 1919968; active means well fitted curve in the direction sought with a large enough effect in the repeat runs; an effect the other way counts as inactive or inconclusive; further: nearly all actives have a fitted effect of over 55% in size)
Method in brief: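 Seed 1,500 KeratinoSens cells per well, then incubate 5 h at 37 C/5% CO2. Add compounds in DMSO and incubate 23 h. Add CellTiter-Fluor, wait 1 h and read fluorescence.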

[2] = Nuclear factor erythroid 2-related factor 2/antioxidant responsive element (Nrf2/ARE) small molecule agonists: luciferase reporter gene qHTS assay in human keratinocytes (AID 1919969); further: nearly all actives have a fitted effect of over 35% in size
[3] = molecular target: Gonadotropin-releasing hormone receptor (Homo sapiens) (UniProt P30968); assay: Human gonadotropin-releasing hormone receptor (GnRHR) small molecule agonists, calcium flux assay in GnRHR-HEK293 cells (AID 1920063); further: nearly all actives have a fitted effect of over 35% in size
Method in brief: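 Cells: HEK293 stably expressing human GnRHR. Steps: overnight (18 h) culture, 1 h calcium dye loading at 37 C, compound addition, kinetic fluorescence read at 480/540 nm. Each compound tested at 15 concentrations in triplicate.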

[4] = molecular target: KiSS-1 receptor (Homo sapiens) (UniProt Q969F8); assay: Human kisspeptin (KISS1R) small molecule agonists, calcium flux assay in KISS1R-HEK293 cells (AID 1920064; active means well fitted curve in the direction sought with a large enough effect in the repeat runs; an effect the other way counts as inactive or inconclusive)
Method in brief: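 Cells plated and incubated 18 h; dye added, 1 h at 37 C; compounds in DMSO pinned in; signal read at 480/540 nm every second for 3 min. Each compound tested at 15 concentrations in triplicate.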

[5] = G protein-coupled receptor (GPCR) small molecule agonists, calcium flux assay: HEK293 wild type cell line counter screen (AID 1920065)
Method in brief: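 Counter-screen of the Tox21 10K library for non-specific calcium release: dye-loaded cells received compounds in DMSO and were monitored by kinetic fluorescence (480/540 nm, 3 min). Fifteen concentrations, run in triplicate.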

[6] = p53 small molecule agonists, cell-based qHTS assay with human liver microsomes (AID 1963577);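 further: p53 response element beta-lactamase reporter cells with liver microsomes plus NADPH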
Method in brief: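 p53RE-bla cells; 5 h settle, 37 C/5% CO2; cpd + HLM 0.5 mg/mL + NADPH 0.5 mg/mL (final); 16 h 37 C; LiveBLAzer 2 h RT dark; fluorescence readout.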

[7] = p53 small molecule agonists, cell-based qHTS assay with rat liver microsomes (AID 1963578)
Method in brief: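 Rat liver microsome activation: microsomes 0.5 mg/mL, NADPH 0.5 mg/mL final; p53RE-bla cells, 16 h 37 C; LiveBLAzer readout, 2 h RT dark.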

[8] = p53 small molecule agonists, cell-based qHTS assay with human liver microsomes: qHTS cell viability counter screen (AID 1963579); further: nearly all actives have a fitted effect of over 45% in size
Method in brief: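 Luminescent CellTiter-Glo read-out, 30 min at room temperature, gauged cytotoxicity in p53RE-bla cells exposed 16 h at 37 C to DMSO-dissolved compounds with metabolic activation by human liver microsomes and NADPH, each 0.5 mg/mL final.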

[9] = p53 small molecule agonists, cell-based qHTS assay with rat liver microsomes: qHTS cell viability counter screen (AID 1963580); further: nearly all actives have a fitted effect of over 45% in size
Method in brief: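 p53RE-bla HCT-116 cells were exposed 16 h at 37 C to compounds with rat liver microsomes (0.5 mg/mL) and NADPH (0.5 mg/mL). Viability was measured in the same wells as ATP content by CellTiter-Glo luminescence.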

[10] = molecular target: Beta-2 adrenergic receptor (Homo sapiens) (UniProt P07550); assay: Adrenergic beta2 receptor (ADRB2) small molecule antagonists, cell-based qHTS assay (AID 1963592); further: series mostly up to about 92 µM; nearly all actives have a fitted effect of over 50% in size
Method in brief: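 Cells (CHO, stable ADRB2 overexpression) incubated 18-20hr at 37C; compounds added from DMSO; agonist mix (1nM isoproterenol, 100uM IBMX, 25uM Ro-20-1724) added; 0.5hr RT; d2-cAMP and anti-cAMP-cryptate added; 1hr RT; 665/615 nm read.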

[11] = molecular target: Beta-2 adrenergic receptor (Homo sapiens) (UniProt P07550); assay: Adrenergic beta2 receptor (ADRB2) small molecule agonists, cell-based qHTS assay (AID 1963593);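 further: CHO cells stably overexpressing human ADRB2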
Method in brief: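 CHO cells stably over-expressing ADRB2 were plated overnight at 37C, then dosed with compounds plus a stimulation mix containing 100uM IBMX and 25uM Ro-20-1724 for 0.5hr at room temperature. cAMP was measured by HTRF competition, 1hr.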

[12] = molecular target: D(2) dopamine receptor (Homo sapiens) (UniProt P14416); assay: Dopamine D2 receptor (DRD2) small molecule agonists, cell-based qHTS assay (AID 1963594); further: nearly all actives have a fitted effect of over 35% in size
Method in brief: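 HEK293 cells stably expressing human DRD2, pre-treated with PDE inhibitor Ro20-1724 (0.1 mM final) and compound 10 min at room temperature, then stimulated with NKH477 (200nM […]) for 30 min. cAMP read by HTRF (665/620 nm).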

[13] = p53 small molecule agonists, cell-based qHTS assay (AID 1963582; active means well fitted activation curve with a large enough effect in the signal ratio in the repeat runs, not every such curve was filed as active; the % refers to the signal ratio)
Method in brief: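 Quantitative HTS in p53RE-bla cells: after a 5 h settling period, compounds delivered in DMSO were left on cells for 16 h at 37 C, and reporter induction was measured as fluorescence following 2 h substrate loading.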

[14] = molecular target: 5-hydroxytryptamine receptor 2A (Homo sapiens) (UniProt P28223); assay: 5-hydroxytryptamine receptor 2A (HTR2A) small molecule antagonists, cell-based qHTS assay (AID 1963586); further: nearly all actives have a fitted effect of over 45% in size
Method in brief: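 Antagonist-mode intracellular calcium assay: DOI (4 nM) added after 5 min compound pre-incubation at room temperature to dye-loaded HTR2A-CHO cells. Fluorescence followed for 3 min, sampled every second.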

[15] = molecular target: 5-hydroxytryptamine receptor 2A (Homo sapiens) (UniProt P28223); assay: 5-hydroxytryptamine receptor 2A (HTR2A) small molecule agonists, cell-based qHTS assay (AID 1963587); further: nearly all actives have a fitted effect of over 30% in size
Method in brief: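 CHO cells stably expressing human HTR2A, plated 18 h, loaded with calcium dye 1 h at 37 C. Agonist mode: compounds added and intracellular calcium fluorescence recorded kinetically for 2 min at 1 sec intervals.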

[16] = molecular target: Muscarinic acetylcholine receptor M1 (Homo sapiens) (UniProt P11229); assay: Cholinergic receptor muscarinic 1 (CHRM1) small molecule antagonists, cell-based qHTS assay (AID 1963588); further: nearly all actives have a fitted effect of over 40% in size
Method in brief: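 CHRM1-CHO calcium-flux assay, antagonist mode. Cells were seeded 18 h, dye-loaded 1 h at 37 C and given compound for 5 min at RT, then acetylcholine was added at 50nM. FDSS fluorescence was read 3 min; 15 concentrations, three runs.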

[17] = molecular target: Muscarinic acetylcholine receptor M1 (Homo sapiens) (UniProt P11229); assay: Cholinergic receptor muscarinic 1 (CHRM1) small molecule agonists, cell-based qHTS assay (AID 1963589); further: nearly all actives have a fitted effect of over 35% in size
Method in brief: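 Agonist-mode qHTS in CHO cells stably carrying human muscarinic M1. Intracellular calcium is tracked by fluorescence every second after compound transfer; each compound runs at 15 concentrations in three independent runs.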

[18] = cAMP Responsive Elements (CRE) small molecule agonists, cell-based qHTS assay (AID 1963590)
Method in brief: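 Agonist mode qHTS in CRE-bla HEK 293T cells: compounds dosed from DMSO for 3 h at 37 C/5% CO2, followed by LiveBLAzer B/G FRET substrate for 2 h at room temperature.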

[19] = molecular target: D(2) dopamine receptor (Homo sapiens) (UniProt P14416); assay: Dopamine D2 receptor (DRD2) small molecule antagonists, cell-based qHTS assay (AID 1963595; active means well fitted inhibition curve with a large enough effect in the signal ratio in the repeat runs, with a control signal flat; the % refers to the signal ratio)
Method in brief: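 HEK293 cells stably expressing DRD2, preincubated with 0.1 mM Ro20-1724 and compounds 10 min, were stimulated with 200 nM NKH477 plus 12 nM quinpirole for 30 min at room temperature; cAMP measured by HTRF (665/620 nm).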

[20] = cAMP Responsive Elements (CRE) small molecule antagonists, cell-based qHTS assay (AID 1963591; active means well fitted inhibition curve with a large enough effect in the signal ratio in the repeat runs, not every such curve was filed as active; the % refers to the signal ratio)
Method in brief: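 Antagonist mode: test compounds are co-incubated with the adenylyl cyclase activator NKH477 (0.25 uM final) on CRE-bla HEK293T cells for 3 h at 37 °C, followed by LiveBLAzer substrate loading.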
On the % scale 0 is the no-effect control and ±100 the full control effect.

Sequence of Beta-2 adrenergic receptor (Homo sapiens) (P07550 whole entry, looked up): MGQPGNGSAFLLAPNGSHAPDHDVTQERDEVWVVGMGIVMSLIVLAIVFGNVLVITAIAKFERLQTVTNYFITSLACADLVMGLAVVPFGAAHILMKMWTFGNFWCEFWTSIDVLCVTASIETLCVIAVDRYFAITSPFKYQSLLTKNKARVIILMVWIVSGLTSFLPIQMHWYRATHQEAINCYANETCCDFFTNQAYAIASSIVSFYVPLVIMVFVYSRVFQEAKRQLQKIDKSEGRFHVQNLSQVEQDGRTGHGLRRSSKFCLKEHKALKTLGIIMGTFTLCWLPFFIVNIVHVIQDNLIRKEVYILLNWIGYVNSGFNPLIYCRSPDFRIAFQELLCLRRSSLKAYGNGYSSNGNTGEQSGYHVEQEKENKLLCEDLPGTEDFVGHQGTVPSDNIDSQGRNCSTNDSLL
Sequence of KiSS-1 receptor (Homo sapiens) (Q969F8 whole entry, looked up): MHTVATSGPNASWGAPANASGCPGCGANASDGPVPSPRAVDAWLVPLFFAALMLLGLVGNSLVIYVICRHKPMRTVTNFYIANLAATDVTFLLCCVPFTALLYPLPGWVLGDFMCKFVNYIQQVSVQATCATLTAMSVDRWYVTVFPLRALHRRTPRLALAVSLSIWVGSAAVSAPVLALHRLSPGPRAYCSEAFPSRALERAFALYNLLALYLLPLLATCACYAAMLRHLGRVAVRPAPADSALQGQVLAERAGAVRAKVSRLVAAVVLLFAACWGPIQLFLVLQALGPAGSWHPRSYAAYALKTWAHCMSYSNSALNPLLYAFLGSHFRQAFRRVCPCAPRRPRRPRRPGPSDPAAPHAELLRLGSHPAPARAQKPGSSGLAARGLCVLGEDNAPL
Sequence of D(2) dopamine receptor (Homo sapiens) (P14416 whole entry, looked up): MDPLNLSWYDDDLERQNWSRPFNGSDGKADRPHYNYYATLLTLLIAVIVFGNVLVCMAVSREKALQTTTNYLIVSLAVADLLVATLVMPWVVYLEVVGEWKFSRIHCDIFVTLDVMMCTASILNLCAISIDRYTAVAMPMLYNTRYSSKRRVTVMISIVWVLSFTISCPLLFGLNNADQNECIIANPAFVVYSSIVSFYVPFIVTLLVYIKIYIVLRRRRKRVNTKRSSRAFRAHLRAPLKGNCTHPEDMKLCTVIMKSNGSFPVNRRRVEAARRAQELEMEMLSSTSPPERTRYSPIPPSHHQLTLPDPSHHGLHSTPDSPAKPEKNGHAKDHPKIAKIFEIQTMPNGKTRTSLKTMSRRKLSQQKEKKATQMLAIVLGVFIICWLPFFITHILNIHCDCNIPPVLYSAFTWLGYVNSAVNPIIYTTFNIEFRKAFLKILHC
Sequence of Muscarinic acetylcholine receptor M1 (Homo sapiens) (P11229 whole entry, looked up): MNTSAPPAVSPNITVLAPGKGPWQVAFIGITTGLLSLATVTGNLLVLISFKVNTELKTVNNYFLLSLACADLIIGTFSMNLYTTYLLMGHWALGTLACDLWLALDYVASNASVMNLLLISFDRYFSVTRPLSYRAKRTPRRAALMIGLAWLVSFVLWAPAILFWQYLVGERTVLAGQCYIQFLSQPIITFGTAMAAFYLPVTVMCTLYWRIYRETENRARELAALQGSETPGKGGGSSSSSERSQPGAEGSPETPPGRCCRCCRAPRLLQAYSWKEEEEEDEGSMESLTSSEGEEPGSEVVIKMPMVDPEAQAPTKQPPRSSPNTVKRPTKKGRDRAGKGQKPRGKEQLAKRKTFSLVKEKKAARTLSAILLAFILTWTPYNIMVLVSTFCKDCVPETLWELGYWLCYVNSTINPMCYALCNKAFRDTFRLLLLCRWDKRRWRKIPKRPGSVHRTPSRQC
Sequence of 5-hydroxytryptamine receptor 2A (Homo sapiens) (P28223 whole entry, looked up): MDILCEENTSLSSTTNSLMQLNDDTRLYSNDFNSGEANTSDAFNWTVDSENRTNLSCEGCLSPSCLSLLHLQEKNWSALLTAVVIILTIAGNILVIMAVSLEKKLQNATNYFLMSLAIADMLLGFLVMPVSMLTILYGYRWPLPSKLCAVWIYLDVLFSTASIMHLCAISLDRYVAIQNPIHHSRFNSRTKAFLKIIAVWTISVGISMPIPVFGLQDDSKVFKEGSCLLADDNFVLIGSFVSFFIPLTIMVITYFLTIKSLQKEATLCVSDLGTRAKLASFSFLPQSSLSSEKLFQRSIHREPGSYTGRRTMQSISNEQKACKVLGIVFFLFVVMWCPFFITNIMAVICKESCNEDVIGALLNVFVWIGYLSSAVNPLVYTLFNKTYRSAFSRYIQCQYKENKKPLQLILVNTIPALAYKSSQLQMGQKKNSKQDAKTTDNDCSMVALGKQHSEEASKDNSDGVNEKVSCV
Sequence of Gonadotropin-releasing hormone receptor (Homo sapiens) (P30968 whole entry, looked up): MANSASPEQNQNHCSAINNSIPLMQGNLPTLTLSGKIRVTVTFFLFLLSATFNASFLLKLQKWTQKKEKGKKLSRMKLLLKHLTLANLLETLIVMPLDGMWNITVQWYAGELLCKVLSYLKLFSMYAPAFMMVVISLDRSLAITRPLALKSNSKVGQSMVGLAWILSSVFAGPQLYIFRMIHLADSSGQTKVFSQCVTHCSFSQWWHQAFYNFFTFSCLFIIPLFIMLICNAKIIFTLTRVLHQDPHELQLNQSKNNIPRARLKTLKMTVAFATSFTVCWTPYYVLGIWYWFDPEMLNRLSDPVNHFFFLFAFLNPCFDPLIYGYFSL

CCN1CCCC1CNC(=O)c1cc(S(N)(=O)=O)ccc1OC (stereo not drawn)
inactive: Potency [1] | Potency [2] | Potency [3] | outcome [4] | outcome [5] | Potency [6] | Potency [7] | Potency [8] | Potency [9] | Potency [10] | Potency [11] | Potency [12]

S=c1[nH][nH]c(=S)s1
inactive: Potency [1] | Potency [2] | Potency [3] | outcome [4] | outcome [5] | Potency [6] | Potency [7] | Potency [8] | Potency [13] | Potency [14] | Potency [15] | Potency [16] | Potency [17] | Potency [18] | Potency [10] | Potency [12] | Potency [19]

O=C(Nc1cccc(C2=NCCN2)c1)Nc1cccc(C2=NCCN2)c1
inactive: activity change, negative = cytotoxicity [1] 19.9% [at 19 µM] | activity, positive = activation [2] -4.28% [at 19 µM] | activity change [3] -0.181% [at 11.8 µM, hits give high values] | activation [4] -0.538% [at 15.8 µM] | activation [5] 2.04% [at 11.8 µM] | activation [6] -0.295% [at 13.5 µM] | activation [7] -1.12% [at 13.6 µM] | activity change, negative = cytotoxicity [8] 1.91% [at 13.5 µM] | activation [13] 1.58% [at 13.5 µM] | activity, negative = inhibition [14] -37.2% [at 12.7 µM] | activation [15] 1.02% [at 15.9 µM] | activity, negative = inhibition [16] -4.67% [at 12.6 µM] | activation [17] -0.0869% [at 15.8 µM] | activation [18] -0.37% [at 19 µM] | activity change, negative = inhibition [20] -6.62% [at 18.9 µM] | Potency [11] | activation [12] -15.4% [at 19 µM] | activity change, negative = inhibition [19] -4.58% [at 18.9 µM]

c1cc2c3c(c1)ccc1cccc(c13)C2
inactive: Potency [1] | Potency [2] | Potency [3] | outcome [4] | outcome [5] | Potency [6] | Potency [7] | Potency [8] | Potency [13] | Potency [14] | Potency [15] | Potency [16] | Potency [17] | Potency [10] | Potency [12] | Potency [19]

CCOC(=O)C(O)c1ccccc1 (stereo not drawn)
inactive: Potency [1] | Potency [2] | Potency [3] | outcome [4] | outcome [5] | Potency [6] | Potency [7] | Potency [8] | Potency [13] | Potency [14] | Potency [15] | Potency [16] | Potency [17] | Potency [18] | Potency [20] | Potency [10] | Potency [12] | Potency [19]

Nc1cc([N+](=O)[O-])cc(Cl)c1O
inactive: Potency [1] | Potency [2] | Potency [3] | outcome [4] | outcome [5] | Potency [6] | Potency [7] | Potency [8] | Potency [13] | Potency [14] | Potency [15] | Potency [16] | Potency [17] | Potency [18] | Potency [20] | Potency [10] | Potency [19]

CC(C)NCC(O)COc1ccc(COCCOC(C)C)cc1 (stereo not drawn)
inactive: Potency [1] | Potency [2] | Potency [3] | outcome [4] | outcome [5] | Potency [6] | Potency [7] | Potency [8] | Potency [13] | Potency [14] | Potency [15] | Potency [16] | Potency [17] | Potency [20] | Potency [19]
